Results published in PubChem BioAssay AID602250 (The Scripps Research Institute Molecular Screening Center, 2012).
The campaign covered roughly 360,000 compounds. About 2,200 (0.61%) were called active.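 How the source made its calls: active means inhibition above a per-plate cutoff, the plate's mean sample inhibition plus 3 SD (cut at about 24% in these data); inactive means the rest.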 The entries come from a sample that favours actives as a whole.

assay: nonselective inhibitors of ATP calcium response in CHO-K1, primary screen, counter-screen for M1 antagonist project, cell-based, Fluo-8 calcium fluorescence, full deck, 1536-well (AID 602250); settings: CHO-K1 parental, ATP-induced calcium, Fluo-8 fluorescence; at 3 µM; hits give high values;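 further: 0% = DMSO plus EC80 ATP and 100% = DMSO alone without ATP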

Row | SMILES | inhibition
1 | Cc1cc(C)cc(C(=O)N(CCc2ccccc2)C2=CC3CCC(C2)N3C)c1 (configuration not stated) | -5.45% (inactive)
2 | OCCc1ccc(NCCc2ccco2)cc1 | 29.2% (active)
3 | CCSc1ncnc2c(C#N)c3n(c12)CCCCC3 | 40.4% (active)
4 | CCOC(=O)N/N=C1\CC(C)S(=O)(=O)c2ccc(Cl)cc21 (configuration not stated) | -8.64% (inactive)
5 | CCN(CC(=O)Nc1cc(Cl)ccc1C)C(=O)CN1C(=O)NC2(CCCC2)C1=O | -4.87% (inactive)
6 | COCCCN(C(=O)Cn1ncc2c(=O)oc3ccc(C)cc3c21)C(C)c1ccncc1 (configuration not stated) | -9.26% (inactive)
7 | CN1OC[C@@H]2CN(C(=O)C(C)(C)C)[C@H](c3ccc(-n4ccnc4)cc3)C[C@@H]21 | 28.2% (active)
8 | O=C1OC(c2ccc(Cl)cc2)=N/C1=C\c1cccnc1 | 32.7% (active)
9 | Cc1ccccc1C(=O)NCCN=C1NS(=O)(=O)c2ccccc21 | 27.1% (active)
10 | O=C(Nc1cccc(Cl)c1)OCc1ccccn1 | 25.6% (active)
11 | C=CCNC(=S)N1CCN(CCN=Cc2c(C)[nH]n(-c3ccc([N+](=O)[O-])cc3)c2=O)CC1 | 13.7% (inactive)
12 | COc1cc(O)c2c(=O)c3c(O)c(O)ccc3oc2c1OC | -9.49% (inactive)
13 | NS(=O)(=O)c1ccc(NC(=O)COC(=O)CCc2c[nH]c3ccccc23)cc1 | 0.38% (inactive)
14 | O=C(/C=C(O)/C=C/c1ccc(O)cc1)/C=C/c1ccc(O)cc1 | 31.8% (active)
15 | CN(C)c1ccc(/C=C2\NC(=S)N(Cc3ccccc3)C2=O)cc1 | 53.4% (active)
16 | Cc1cc(OC(C)C(=O)Nc2ccc(S(=O)(=O)Nc3onc(C)c3C)cc2)cc(C)c1Cl (configuration not stated) | 8.91% (inactive)
17 | COc1cc2ccc(C(C)=O)c(O)c2cc1OC | -2.14% (inactive)
18 | Cc1cccc(NC(=O)c2ccc3nsnc3c2)c1C | -0.08% (inactive)
19 | CN1CCN(Cc2nc3cc(NC(=O)COc4ccc([N+](=O)[O-])cc4)ccc3n2C)CC1 | -3.48% (inactive)
20 | CCC(C)(C(=O)Nc1ccccc1C)N(C(=O)CNC(C)=O)c1ccc(C)cc1 (configuration not stated) | -1.48% (inactive)
21 | CC(C)(C)C(=O)Nc1ccc(C(=O)N/N=C/c2ccccc2OC(=O)c2ccc(Cl)cc2Cl)cc1 | 13.2% (inactive)

Row | SMILES | inhibition
22 | COc1cc(-c2nnc(NC(=O)CS(=O)(=O)c3ccc(Cl)cc3)o2)cc(OC)c1OC | 12.6% (inactive)
23 | O=C(CCS(=O)(=O)Cc1ccccc1)Nc1ccc2c(c1)OCCO2 | -8.23% (inactive)
24 | c1ccc2c(c1)OCC(CNc1ncnc3nc[nH]c13)O2 (configuration not stated) | 44.4% (active)
25 | CN(C)C(CNC(=O)c1cc2ccccc2o1)c1ccccc1 (configuration not stated) | -1.56% (inactive)
26 | Cc1sc(NC(=O)C2=COCCO2)c(C#N)c1C | -16.8% (inactive)
27 | CCCc1nc2ccccc2c(C(=O)OCc2nnc(-c3cc(OC)c(OC)c(OC)c3)o2)c1CC | 1.5% (inactive)
28 | Cc1ccnc(SC2CC(=O)N(c3ccccc3)C2=O)n1 (configuration not stated) | 16.3% (inactive)
29 | Cc1cccc(OCC(O)Cn2c(=N)n(CCN3CCOCC3)c3ccccc32)c1 (configuration not stated) | -12.8% (inactive)
30 | CC(=O)c1ccc(NC(=O)CCNS(=O)(=O)c2cc(Br)cnc2N)cc1 | 0.07% (inactive)
31 | Cc1c(Cl)cccc1NC(=O)Nc1ccc(C(=O)N2CCCC2)cc1 | -18.4% (inactive)
32 | Cc1ccc2nc(NC(=O)CSc3nc(=O)n(CCCN(C)C)c4c3CCC4)sc2c1 | -19.7% (inactive)
33 | CCc1ccccc1NC(=O)CN1CCN(C(=O)c2cc(C3CC3)nn2-c2ccccc2)CC1 | -11.2% (inactive)
34 | CCSc1nc2c(c(=O)[nH]1)C(c1cccnc1)C(C(=O)OC(C)C)=C(C)N2 (configuration not stated) | 25.5% (active)
35 | CCN1CCN(C2CCCCC2NS(=O)(=O)c2ccc(Cl)cc2)CC1 (configuration not stated) | -7.77% (inactive)
36 | O=C(C1CCCO1)N1CCN(S(=O)(=O)c2ccc(Br)cc2)CC1 (configuration not stated) | 5.99% (inactive)
37 | CCN1N=C(c2ccccc2)CCC1=O | -1.49% (inactive)
38 | Cc1cccn2c(=O)c3cc(C#N)c(=O)n(CCCN4CCOCC4)c3nc12 | 25.6% (active)
39 | C#Cc1ccc([C@@H]2C=C(C(=O)O)O[C@H](OCCCCO)C2)cc1 | -9.51% (inactive)
40 | Cc1ccccc1CSCCNC(=O)c1ccc(N(C)S(=O)(=O)c2ccccc2)cc1 | -7.28% (inactive)
41 | Cc1oc2c(F)c(F)c(F)c(F)c2c1S(=O)(=O)Nc1cccc(C(F)(F)F)c1 | 27.9% (active)
42 | COc1ccc(OCc2cc(C(=O)N3CCCC3)no2)c2ccccc12 | -10.3% (inactive)

Row | SMILES | inhibition
43 | CCc1ccc(/C=N/NC(=O)c2ccc(OC3CCCC3)cc2)s1 | 3.77% (inactive)
44 | Nc1nonc1-c1nc2ccccc2n1Cc1ccc(F)cc1 | 24.1% (active)
45 | CC(C)c1nc(SCC(=O)NC(=O)NC(C)(C)C)n[nH]1 | -2.13% (inactive)
46 | O=C(c1ccccc1F)N(Cc1ccccc1)Cc1ccccc1 | -7.64% (inactive)
47 | CCc1nnc(NC(=O)CSCc2cc(=O)n3cc(C)sc3n2)s1 | -12.4% (inactive)
48 | O=c1[nH]c(=O)n(Cc2ccco2)c2c1C(C(F)(F)F)(C(F)(F)F)N=C(c1ccco1)N2 | 30.1% (active)
49 | CCNC(=S)NNC(=O)C1CCN(Cc2ccccc2)CC1 | -12.2% (inactive)
50 | CC(C)C(=O)Nc1ccc2c3c(cccc13)CC2 | -5.37% (inactive)
51 | CCn1ccnc1CN(C)C(=O)c1cc(COc2ccc(Cl)cc2OC)on1 | -6.33% (inactive)
52 | CCC(CC)C(=O)Nc1cc(C(=O)OC)cc(C(=O)OC)c1 | -1.71% (inactive)
53 | COc1ccc(C2(CNC(=O)Cc3ccc(OC)c(OC)c3)CCCC2)cc1 | 0.54% (inactive)
54 | CC(OC(=O)CCC(=O)c1ccccc1)C(=O)Nc1ccc(F)cc1 (configuration not stated) | 1.59% (inactive)
55 | Cc1ccc(S(=O)(=O)N2CCC(=O)N([C@H](COCc3ccccc3)Cc3ccccc3)CC2)cc1 | -5.28% (inactive)
56 | Cc1cccn2c(=O)c3cc(C(=O)NCCN4CCOCC4)c(=N)n(Cc4cccnc4)c3nc12 | 6.02% (inactive)
57 | O=C(NCC(=O)N1CCN(c2ncc(C(F)(F)F)cc2Cl)CC1)c1ccc(Br)o1 | -11.5% (inactive)
58 | Cc1ccc(NC(=O)c2oc(=O)c3ccccc3c2-c2ccccc2)c(C)c1 | -9.65% (inactive)
59 | CCCC(C)c1nnc(NC(=O)C2CC(=O)N(c3ccc(OCC)cc3)C2)s1 (configuration not stated) | -4.36% (inactive)
60 | COc1ccc(CC(=O)NC2CCSc3ccccc32)cc1OC (configuration not stated) | -0.56% (inactive)
61 | O=C1C=CN2CCCC2CC1 (configuration not stated) | -0.95% (inactive)
62 | O=C(COC(=O)CCCSc1nc2ccccc2[nH]1)Nc1ccc(Oc2ccccc2)cc1 | 0.31% (inactive)
